Experiment in all cases: NCI-60 one-dose screen, 48 h (100 = growth as untreated, 0 = no growth, -100 = all killed)
Details in all cases: 10 µM unless noted

The test system of test [1] is T-47D breast.
For test [2], the system named is BT-549 breast.
Test [3] has as its system MDA-MB-435 melanoma.
The test system of test [4] is SW-620 colon.
For test [5], the system named is MCF7 breast.
Test [6] concerns HCT-116 colon.
The test system of test [7] is HCC-2998 colon.
Test [8] deals with KM12 colon.

SMILES strings stand for the structures. This is part of a sample that, as a whole, favours compounds with a hit. Of some 83,000 tested, about 20% had one in any assay.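 Method: cells in 96-well plates; compound added at one concentration; 48 h incubation; percent growth measured; values under 10 scored active.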 Values without a mark were called inactive. Activity calls are given as the source filed them.

From PubChem BioAssay (NCI) come the findings set out here.

With `Cc1ncc(C(=O)Nc2ccc(CN3CCN(C)CC3)c(C(F)(F)F)c2)cc1C#Cc1cnc(N)c2ccncc12`, the growth in test [1] is -37.3% (active); in test [2], 22.9%; in test [3] it was -94% (active); in test [4], -59.5% (active); in test [5] it was -72% (active); in test [6], -87.6% (active). Further, the growth in test [7] is -89.3% (active); in test [8] it was -70% (active).
`Cc1ccc(O)c(NC(=O)c2ccc(CNc3ccnc(C(F)(F)F)c3)cc2)c1`: the growth in test [1] was 82.3%; in test [2], 52.3%; in test [3], 39.6%; in test [4] it was 87%; in test [5], 37.6%; in test [6] it was 66.4%. The results for the growth in test [7] and in test [8] were 27.7% and 72.3%, respectively.
Turning to `Cc1ncc(C(=O)Nc2ccc(CN3CCN(C)CC3)c(C(F)(F)F)c2)cc1C#Cc1cnc(N)c2cnccc12`, the growth in test [1] was 8.63% (active); in test [2], 14.6%; in test [3], 6.4% (active); in test [4] it was -55.3% (active); in test [5], -73.7% (active); in test [6], -86.1% (active). Further, the growth was -1.5% (active) in test [7] and 9.54% (active) in test [8].
`Cc1cccc(NC(=O)CSc2nc3ccc([N+](=O)[O-])cc3[nH]2)c1`: the growth in test [1] is 51.8%; in test [2], 100%; in test [3], 72%; in test [4] it was 97.9%; in test [5] it was 86.5%; in test [6], 70%. Moreover, the growth was 96.9% in test [7] and 81.9% in test [8].
`COc1cc(-c2nc(SCCC(C)C)nc(N3CCOCC3)c2C#N)cc(OC)c1OC`: the growth was 13.9% in test [1]; 79.9% in test [2]; 85.6% in test [3]; 27.7% in test [4]; 58.9% in test [5]; 5.13% (active) in test [6]. For the same molecule, the growth is 91.7% in test [7] and 38% in test [8].
Turning to `O=C(CCCCCCN1CC(=O)N2[C@@H](c3ccc(Cl)cc3)c3[nH]c4ccccc4c3C[C@H]2C1=O)NO`, the growth in test [1] was 42.1%; in test [2], 77.2%; in test [3] it was 53.9%; in test [4], 62.9%; in test [5], 46.2%; in test [6], 38.6%. Moreover, the values for the growth in test [7] and in test [8] were 81.2% and 75.1%, respectively.
As to `COc1ccc(Cc2cnc(NC(=O)c3sc4ccccc4c3Cl)s2)cc1`, the growth in test [1] is 34.5%; in test [2], 34.7%; in test [3], -39.1% (active); in test [4], 25%; in test [5], 17.5%; in test [6], 15.1%. For the same molecule, the growth is 25.6% in test [7] and 16.7% in test [8].
In the case of `COc1ccc2nc3ccccc3c(NCc3ccccc3)c2c1`, the growth in test [1] was 35.3%; in test [2], 50.3%; in test [3], 33.8%; in test [4] it was 19.5%; in test [5], 4.29% (active); in test [6], 14.8%. Moreover, the growth in test [7] was -35.5% (active); in test [8], 36.5%.
For `N#CCC1=NC(c2cccs2)=Nc2ccccc2S1`, the growth in test [1] is 69.7%; in test [2] it was 86.6%; in test [3], 105%; in test [4], 97.8%; in test [5], 96.8%; in test [6], 80.8%. The growth was 92.5% in test [7] and 94.9% in test [8].
As to `Cn1cc(-c2nonc2-c2c[nH]c3ccccc23)c2ccccc21`, the growth in test [1] was 25.9%; in test [2], 18.7%; in test [3], -45.3% (active); in test [4], 22.4%; in test [5], 14.3%; in test [6], 5.44% (active). For the same molecule, the growth in test [7] is 11.1%; in test [8] it was 7.64% (active).
In the case of `Cn1c(O)c(C(/C=C/c2ccccc2)=Nc2ccccc2N)c(=O)n(C)c1=O`, the growth in test [1] was 85.5%; in test [2] it was 121%; in test [3] it was 95.5%; in test [4], 106%; in test [5] it was 99%; in test [6] it was 56.7%. Besides, the growth in test [7] is 90%; in test [8] it was 107%.
Turning to `COc1cc(/C=C2\C(=O)N(c3c(Cl)cccc3Cl)c3ccccc32)cc(OC)c1OCCCCCCn1c2ccccc2c(=O)c2ccccc21`, the growth was 89.6% in test [1]; 94.4% in test [2]; 103% in test [3]; 106% in test [4]; 92% in test [5]; 95.9% in test [6]. The growth is 112% in test [7] and 103% in test [8].
Turning to `Cc1ccc(/C=C(\C#N)C(=O)Nc2ncc(Cc3cc(Cl)ccc3Cl)s2)o1`, the growth in test [1] is 51.1%; in test [2], 65.4%; in test [3], 30.4%; in test [4] it was 53.4%; in test [5], 49.6%; in test [6] it was 54.4%. For the same molecule, the growth in test [7] is 29.7%; in test [8] it was 27%.
In the case of `Cc1ccc(-c2csc(NC(=O)N3CCN(c4cc5c(cc4F)c(=O)c(C(=O)O)cn5C4CC4)CC3)n2)cc1`, the growth in test [1] is 11.5%; in test [2], 3.9% (active); in test [3], 17.6%; in test [4] it was 27.2%; in test [5], 6.05% (active); in test [6], 11.4%. Further, the growth in test [7] was 32.9%; in test [8] it was 11.4%.
With `N#Cc1c(Nc2ccc(F)cc2)n[nH]c1-c1cccs1`, the growth in test [1] is 86%; in test [2] it was 98.3%; in test [3], 99.5%; in test [4], 101%; in test [5], 80.9%; in test [6] it was 100%. The growth was 98.6% in test [7] and 98.1% in test [8].
For `CCNC(=O)Oc1ccc(/C(=C(/C)Cc2ccc(OC)cc2)c2ccc(OCCN3CCCC3)cc2)cc1`, the growth in test [1] was 42.7%; in test [2], 85.9%; in test [3], 61.2%; in test [4], 81.4%; in test [5] it was 29%; in test [6], 44%. In addition, the growth in test [7] is 71.2%; in test [8], 71.5%.
